In all, about 85,000 compounds went through this assay and about 440 (0.52%) showed an effect of 50% or more. This excerpt belongs to a sample that is enriched for strong results.
Test: In vitro enzyme assay to detect hydrolysis of chlorophenol red-beta-D-[…] directly proportional to the number of Toxoplasma stably expressing beta-galactosidase
Format: functional, organism-based, Toxoplasma gondii
Parameters: scale not given: in the data most compounds retested in dose-response had high values

SMILES	Percent Effect (50 µM)	Percent Effect (10 µM)
CC(=O)NCCCNCc1ccc(Cl)c2cccnc12		-6.901%
NC(=O)CN1CCCN(C(=O)c2sccc2Br)CC1	2.336%	
Cc1noc(NC(=O)c2ccc(OC(F)(F)F)cc2)n1		62.71%
CSCC[C@H](N)C(=O)N(C)Cc1ncc(Cl)n1C	-3.024%	
CC(=O)N1CCN(c2nccn2C)CC1	15.57%	
O=C(CSCC(=O)NC1CC1)Nc1ccccc1	16.41%	
CC(Nc1ncnc2c1cnn2C)c1ccncc1 (configuration not stated)	10.45%	
COCCC1(CN2CCC(C(N)=O)C2)CCC1 (configuration not stated)	68.22%	
CC(C(=O)N1CCCC1)N1CCN(c2nc[nH]n2)CC1 (configuration not stated)	16.6%	
O=C(NCCCN1CCCC1=O)c1ccc(-n2ccc3ccccc32)s1		17.83%
Cc1cc(F)ccc1N1CCC(N2C[C@@H](C)[C@@](C)(O)C2)CC1		24.01%
CCC(=O)N(c1ccc(Cl)cc1)C1C=CS(=O)(=O)C1 (configuration not stated)	-0.8656%	
Cn1nc(CNC(=O)C2CC2)cc1C1CC1		-6.984%
CN1N=C(C(=O)NC2CCCc3occc32)CCC1=O (configuration not stated)	1.103%	
Cc1ccc(F)cc1C(=O)NC1CCCNC1 (configuration not stated)	83.09%	
Cc1c(-c2cc(C(F)(F)F)nc(N3CCC(N)CC3)n2)cnn1C		84.58%
Cc1nn(C)c2c(=O)n(C(C)C)c(NCCc3ccccc3)nc12		81.01%
CN(C)Cc1nnc(-c2ccccc2)o1	4.493%	
CNc1ncc2c(n1)CN(CCc1ccccc1)C2=O		-25.26%
O=C(NCCCn1cccn1)N1CCSCC1	12.95%	
CCSc1cc(C(=O)N2CC[S+]([O-])CC2)ccn1	18.59%	
NCc1ccc(-n2cc(Cl)cn2)cc1	-34.41%	
Cc1cc(-c2nc(-c3cccc(CN4CCOCC4)c3)no2)no1		8.772%
CC(C)C(=O)N1CC[C@H]2N(C)CC[C@@]2(C(=O)Nc2ccccc2)CC1		-18.9%
CC(C)c1ccn(C)n1	1.261%	

SMILES	Percent Effect (50 µM)	Percent Effect (10 µM)
CCC(C)C(=O)Nc1ccc(C(=O)N2CCCC2)cc1 (configuration not stated)	-4.343%	
NCCCn1nc2ccccn2c1=O	7.053%	
COc1ccc(CCNC(=O)NCCCC(N)=O)cc1	98.98%	
CCNc1cccc(OC)c1	-5.589%	
CC(=O)c1csc(C(=O)N2CCCC2C(C)(C)O)c1 (configuration not stated)	-8.417%	
CN1CCCCC1CCC(=O)NCCCn1cccn1 (configuration not stated)	-6.664%	
Cc1cc(C(=O)Nc2cccc(C[S+](C)[O-])c2)on1 (configuration not stated)	98.42%	
CNc1cc(-c2cccc(OC)c2OC)nc(N)n1	50.78%	
Cc1nn(C)cc1C(C)NC(=O)CNc1ccccc1 (configuration not stated)	-0.7115%	
COC(=O)c1ccc(NCC(=O)N2CCCCC2)cc1	-5.615%	
Cc1csc(N2CCN(C(=O)c3ccc(C)s3)CC2)n1		-15.38%
CCn1cc(CN(C)S(=O)(=O)c2ccc(Cl)cc2)cn1		4.304%
CCOC(=O)N1CCN(C(=O)c2onc(C)c2Cl)CC1	1.461%	
CCOCCCNC(=O)c1nnn(Cc2ccccc2)c1OC		43.16%
Cc1nn(C)cc1-c1cc(C(F)(F)F)nc(NC2CCN(C)CC2)n1		3.167%
CCc1ccccc1NC(=O)C1=NN(C)C(=O)CC1	53.5%	
CCCc1ccc(C(=O)N[C@@H]2CCOC[C@H]2O)cc1	64%	
CC(C)(C)CCOc1cnccc1CN	14.78%	
CCc1cc(N2CCCC(CN)C2)n2nccc2n1 (configuration not stated)	8.07%	
CC(C)c1cc(NC(=O)c2ccc([S+]([O-])C(C)C)cc2)[nH]n1 (configuration not stated)		54.78%
COc1ncccc1-c1csc(NCCSC)n1	98.47%	
NC(=O)C[C@H](N)c1ccccc1	8.251%	
N#Cc1ccc(C(=O)NCCCc2csc(N)n2)cn1	3.81%	
Oc1cc(CCC2CCCCN2)cc(-c2ccncc2)c1 (configuration not stated)		-0.7663%
O=C1CN(CC(=O)Nc2c(Cl)cccc2Cl)CCN1	55.2%	

SMILES	Percent Effect (50 µM)	Percent Effect (10 µM)
CN(C)C(=O)CNC(CC(F)(F)F)c1ccc(F)cc1 (configuration not stated)		4.779%
Cc1cccc(Cn2cc(Br)c(NS(C)(=O)=O)n2)c1		46.94%
COc1cc(OC)cc(N2CC(N)CC2=O)c1 (configuration not stated)	17.36%	
O=C(CCCc1cn[nH]c1)N1CCS(=O)(=O)CC1	-1.399%	
NCC(O)c1ccncc1 (configuration not stated)	1.266%	
Cc1cc(C(=O)Nc2ccnc(C)c2Cl)cc(O)n1	12.01%	
CCn1nc2c(cc1=O)CN(c1ncnc3ccsc13)CC2		76.59%
COc1ccc(C(=O)N2CCC(Oc3cccc(C)c3)(C(=O)O)CC2)o1		-1.229%
O=C(Nc1cccc(F)c1)C1CCCN1 (configuration not stated)	7.876%	
CN(CC(=O)Nc1ccsc1)C1CCS(=O)(=O)C1 (configuration not stated)	-6.022%	
Cc1cc(NCCO)nc(N2CCN(C)CC2)c1C#N		-10.98%
CCCn1ccnc1CNC(=O)c1ccc(F)c(O)c1	10.15%	
Cc1oc(C(C)C)cc1C(=O)N1CCN(c2cnn(C)c(=O)c2)CC1		15.5%
COc1ccc(OC)c(NC(=O)N2CC(C)(OC)C2)c1	3.541%	
O=C(COc1ccc2c(c1)CCC2)NCc1ccco1		52.59%
CCc1ccc(NC(=O)C(C)Nc2cccc3c2OCCO3)cc1 (configuration not stated)		82.59%
CN1CCCN(CC(=O)NCCCc2ncc[nH]2)CC1	-15.47%	
NC(=O)OCCNC(=O)c1occc1Br	5.554%	
Cc1cc(C)c(C(=O)NC2CCCc3nc(N(C)C)ncc32)cc1C (configuration not stated)		19.3%
CN(C)C(=O)CN(C)c1ncc(C(F)(F)F)cc1Cl	0.3926%	
O=C(NCC(F)(F)F)C1CCN(CC(F)F)CC1	-5.562%	
CN(CCN)S(=O)(=O)c1cccs1	-2.794%	
C1CC(COCCc2noc(C3CNC3)n2)CCO1	31.48%	
NCC1(NS(=O)(=O)c2cccc3nonc23)CCCC1	-3.738%	
CCC(OCCO)c1ccccc1 (configuration not stated)	-3.537%	

SMILES	Percent Effect (50 µM)	Percent Effect (10 µM)
OC(CNC1CCSCC1)c1cccc(OCc2ccccc2)c1 (configuration not stated)		40.53%
Nc1nccc(N2CCC(c3cc(Cc4ccccc4)n[nH]3)CC2)n1		46.75%
CCC(N)c1cnn(CC)c1 (configuration not stated)	-19.44%	
OCCN1CCN(c2ccc3nnnn3n2)CC1	0.916%	
O=C(Cc1cccs1)N1CCNCC1	1.272%	
CCn1nc(CC(C)C)cc1C(=O)N1CCC(N)C1 (configuration not stated)	-11.21%	
CC(=O)Nc1ncc(S(=O)(=O)Nc2ccccc2F)s1		61.48%
CCCc1nc(NCC(=O)N2CCOCC2)c2c(n1)c(C)nn2CC		3.704%
Cc1cc(NCCO)nc2ccccc12	-2.255%	
CCOc1cc(CNCc2ccccn2)ccc1O	12.08%	
Cn1ncc2c(NCc3ccccc3CO)ncnc21	2.537%	
Cc1cc(C)nc(NC(=O)c2ccncc2)c1	31.27%	
Cn1nccc1C(N)=O	-25%	
COCc1[nH][nH]c(=O)c1CCN	-30.62%	
Cc1ocnc1CNC(=O)c1ccon1	99.22%	
CC(C)(C)Nc1nc(-c2cccnc2)c(-c2ccnc(NCCO)n2)s1		85.15%
COc1c(C)cnc(CN(C)C)c1C	0.7571%	
CSCC(CCO)NC(=O)c1cccc(Cl)c1F (configuration not stated)		-4.915%
CCc1nccn1CCNC(=O)Cn1nc(C)cc1N	0.7856%	
Cc1nc(NCc2ccccn2)c2c(n1)c(C)nn2C		13.62%
Cc1cc(=O)cc(C(=O)NCCCc2ccncc2)o1	15.6%	
COC(=O)c1cnc2c(c(C)nn2C)c1OC		68.54%
N#Cc1ccc(C2NC(=O)c3cccnc3N2)cc1 (configuration not stated)	98.73%	
Cc1cc(C)n(CC(=O)NCCc2ccc[nH]2)n1	-10.28%	
CN1CCN(C)C2(CCN(C(=O)C(C)(C)O)CC2)C1	7.866%	

SMILES	Percent Effect (50 µM)	Percent Effect (10 µM)
CCNC(=O)N1CCNCC1	13.83%	
Cc1ccc(C(=O)NCCCNCCCN(C)C)cn1	99.75%	
CC(C)C(CC(=O)NCC(N)=O)c1ccccc1 (configuration not stated)	0.4392%	
COc1ccnc(N2CC[S+]([O-])CC2)n1	-6.202%	
CCN(CCCN1CCCC1)C(=O)c1cc[nH]n1	-7.801%	
COc1cccc(NC(=O)Nc2ccc3c(c2)CC(=O)N3)c1		14.2%
Cc1ccccc1CNC(=O)N(C)Cc1nnc[nH]1	-3.326%	
Cn1cc(NC(=O)CC2C=CCC2)cc(Br)c1=O (configuration not stated)	-2.451%	
OCC1(O)CCN(Cc2cc3ccccc3s2)C1 (configuration not stated)	15.65%	
CC(C)COCC1CCNCC1	3.232%	
Cc1noc(CCCNC(=O)c2ccon2)n1	62.73%	
COc1cccc2c1OCC(CNS(C)(=O)=O)C2 (configuration not stated)	14.05%	
CNc1ncc2c(n1)CN(Cc1ccc(Cl)cc1)C2=O		-51.17%
Cc1cc(C(=O)NCc2cccn2C)nn1C		1.66%
CC(C)c1cc(NC(=O)c2ccc(NC3CC3)nc2)[nH]n1		3.917%
Cn1nnnc1SCCNC(=O)c1cccc2ccnn12		-7.372%
CCCc1nc(N2CCCC(C)C2)c2c(n1)c(C)nn2CC (configuration not stated)		19%
CC(C)(C)NCc1ccc(OCc2ccc3c(c2)OCCO3)cc1.Cl		-4.151%
COc1ccccc1NCC(=O)NCC(C)(O)C(C)C (configuration not stated)	0.7495%	
CCOCCN1CCN(CC(C)O)CC1 (configuration not stated)	-13.93%	
CCN1CCCC1CNC(=O)CN(C)S(C)(=O)=O (configuration not stated)	-8.865%	
CCCn1ccc(NC(=O)NC(C)C)n1	-36%	
